SMILES strings stand for the structures. In all, about 52,000 compounds went through this assay and about 4,300 (8.3%) were called active. No stated cut-off is given here; in the data, active means survival mostly below about 52% (no sharp cut-off); inactive means mostly above about 56%. Shown is part of a subset that was picked to be rich in actives.

The values that follow come from PubChem BioAssay AID463173 (ICCB-Longwood Screening Facility, Harvard Medical School, 2010).

In the experiment the test system is DeltatarO mutant. In words: growth inhibition of S. aureus wild type versus tarO mutant, primary screen, teichoic acid synthesis inhibitors, RN4220, OD600 (AID 463173). The note with it: OD600, 18 h, hits give low values, screened at 18.75 µg/mL (by protocol).
As for `CCOC(=O)c1ccc(NC(=O)c2cn(-c3ccccc3)nc2-c2ccc(C)cc2)cc1`, the survival was 57% (inactive). As to `CCn1c(=O)c2cc(C(=O)N(C)c3cc(Cl)c(OC)cc3OC)sc2c2ccccc21`, the survival is 80% (inactive).

For the compound `COc1ccc(S(=O)(=O)Nc2ccc3c(c2)N(C(C)=O)CCC3)cc1F`, the survival is 85% (inactive). Regarding `COc1cccc(CNC(=O)CSc2ccc(-c3sc(-c4ccccc4)nc3C)nn2)c1`, the survival is 26% (inactive). Regarding `COc1cc(C)ccc1OCCSc1nnc(-c2cccs2)o1`, the survival was 40% (active). With `O=C(Cn1ncc2c(=O)oc3ccccc3c21)NCc1ccc(Cl)cc1`, the survival was 86% (inactive). For `CCc1ccc(-c2nc(CN3CCC(C(=O)NCCc4ccc(Cl)cc4)CC3)c(C)o2)cc1`, the survival is 77% (inactive). The value for `Cc1cccc(NC2=NCC(=O)N2Cc2ccccc2)c1` was 89% (inactive); that for `COc1cc2ccccc2cc1C(=O)Nc1ccc2oc(-c3ccc(F)cc3)nc2c1` was 43% (active). Then `Nc1nc(CSc2ccccn2)nc(Nc2ccccc2)n1`, with 97% (inactive). `Cc1ccc2c(=O)cc(C(=O)Nc3sc4c(c3C(=O)NCC3CCCO3)CCC4)oc2c1` (stereo unspecified): the survival was 71% (inactive). Consider `CCOc1cc(/C=C(\C#N)C(=O)Nc2ccc(C)cc2)ccc1OCc1cc(=O)n2nc(CC)sc2n1`, for which the survival was 68% (inactive). Regarding `Cn1c(=O)c2c(nc(NCCc3ccccc3)n2Cc2cccc(Br)c2)n(C)c1=O`, the survival is 50% (inactive). `Cc1ccc(-n2ncc(C(=O)NC3CCCCC3)c2C2CCN(C(=O)OC(C)(C)C)CC2)cc1`: the survival is 116% (inactive). Then `O=C(NC1CCCC1)C(c1ccccc1)N(CC1CCCO1)C(=O)Cn1nnc2ccccc21` (stereo unspecified), with 89% (inactive); and `O=S1(=O)CCC(N2C(=S)SC3CS(=O)(=O)CC32)C1` (stereo unspecified), with 96% (inactive); and `COc1cccc(-n2c(C)nc3c(cnn3-c3ccc(C)c(C)c3)c2=O)c1`, with 50% (active). In the case of `Cc1ccc(NC(=O)CSc2n[nH]c(-c3ccc(F)cc3)n2)cc1F`, the survival is 128% (inactive). `Cc1ccccc1-c1ncnn1-c1sc2c(c1C#N)CCCCC2`: the survival is 72% (inactive). Consider `COc1ccc(-c2c(C)nn3c(-c4ccccc4)cc(C)nc23)cc1OC`, for which the survival was 38% (active).

Consider `COc1cc(OC)cc(-c2cc3nc(-c4ccccc4)cc(N4CCN(c5ccccc5)CC4)n3n2)c1`, for which the survival was 101% (inactive). Take `Cc1cn2c(=O)cc(COc3ccc(Cl)cc3)nc2s1`: the survival is 53% (inactive). The value for `CC(=O)Nc1ccc(C)cc1-c1nc2ccccc2n(CC(=O)c2ccc(Cl)cc2)c1=O` was 82% (inactive); that for `COc1c(Cl)cc(Cl)cc1C(=O)Nc1cccc2cccnc12` was 143% (inactive). Then `COc1cccc2c1cc1c(=O)n(CC(=O)N3CCN(c4ccc(F)cc4)CC3)nc(C)n12`, with 87% (inactive); and `COc1ccc(CN(Cc2ccco2)C(=O)c2cc3ccccc3oc2=O)c(OC)c1`, with 40% (active); and `CC(C)(C)C1CCc2oc3ccc(NS(=O)(=O)c4ccc(C(=O)O)cc4)cc3c2C1` (stereo unspecified), with 16% (active).
